According to PubChem BioAssay (NCI):
The panel holds about 79,000 compounds, 15% with a hit somewhere; the sample as a whole holds those more often. Rule as the data show it: active = growth inhibition above about 70%; inactive = the rest.

Experiments:
[1] = NCI Yeast Anticancer Drug Screen. Data for the rad50 strain (AID 155);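 also: 0% = growth of vehicle-only cultures of the same strain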; conditions: S. cerevisiae rad50 strain growth inhibition; at 50.0 µM; hits give high values
Outline: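 Yeast carrying a defined DNA repair defect were exposed to test compounds, and growth was compared with vehicle-treated controls to give percent inhibition.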

[2] = NCI Yeast Anticancer Drug Screen. Data for the mec2-1 strain (AID 157); conditions: S. cerevisiae mec2-1 strain, at 50.0 µM, hits give high values
Outline: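 Yeast mec2-1 mutant treated with compound. Readout: growth inhibition vs vehicle controls.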

[3] = NCI Yeast Anticancer Drug Screen. Data for the sgs1 mgt1 strain (AID 161);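 also: 0% = growth of cultures given vehicle only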; conditions: S. cerevisiae sgs1 mgt1 strain, at 50.0 µM, hits give high values
Outline: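 Read-out: growth inhibition vs vehicle controls. Cells: mutant yeast strain deficient in DNA damage repair.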

[4] = NCI Yeast Anticancer Drug Screen. Data for the cln2 rad14 strain (AID 165);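 also: 0% = growth equal to vehicle treated cultures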; conditions: S. cerevisiae cln2 rad14 strain, at 50.0 µM, hits give high values
Outline: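 cln2 rad14 yeast strain; compound exposure; growth inhibition read vs vehicle controls.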

[5] = NCI Yeast Anticancer Drug Screen. Data for the bub3 strain (AID 167); conditions: S. cerevisiae bub3 mutant strain, at 50.0 µM, hits give high values
Outline: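 Compounds were applied to a genetically altered yeast strain carrying a cell-cycle control defect. Growth inhibition was scored against vehicle-treated controls.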

[6] = NCI Yeast Anticancer Drug Screen. Data for the mlh1 rad18 strain (AID 175); conditions: S. cerevisiae mlh1 rad18 strain growth inhibition; at 50.0 µM; hits give high values
Outline: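 Yeast w/ defined DNA-repair lesions; compound exposure; growth vs vehicle controls → % inhibition.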

Measured: growth inhibition

CCN(C/C=C/CN(CC)C(=S)Nc1ccccc1)C(=S)Nc1ccccc1
inactive: [1] 29.6% | [2] -7.85% | [3] 5.2% | [4] 18.8% | [5] -1.1% | [6] 9.8%

CCOC(=O)C1CC1c1c(C)c2cc3[nH]c(cc4nc(cc5nc(cc1[nH]2)C(C)=C5CCC(=O)OC)C(CCC(=O)OC)=C4C)c(C)c3C1CC1C(=O)OCC (configuration not stated)
inactive: [1] -7.25% | [2] 36.5% | [3] 29.5% | [4] -19.4% | [5] -6.15% | [6] 39.2%

CC(=O)CCc1ccc(Cl)cc1
inactive: [1] -21.6% | [2] -3.55% | [3] -1% | [4] 3.1% | [5] 5.4% | [6] -4.4%

Nc1ncnc2c1S(=O)(=O)NCN2
inactive: [1] 5.05% | [2] -15.8% | [3] 0.45% | [4] -17.3% | [5] -3.15% | [6] -11.7%

O=S1(=O)OCCOS(=O)(=O)C1I
inactive: [1] -8.1% | [2] -30.2% | [3] -12.4% | [4] 11.3% | [5] -21.5% | [6] -29.6%

COc1ccc2[nH]c3c(C)c4c(c(C)c3c2c1)CN(C)CC4
inactive: [1] 3.7% | [2] 4.95% | [3] -17.2% | [4] -1.25% | [5] -7.6% | [6] -5.85%

CC(C)(C)N[P+](Cc1ccccc1)(NC(C)(C)C)c1ccccc1
inactive: [1] 33.1% | [2] 10.9% | [3] 62% | [4] -9.7% | [5] 3.65% | [6] 8.9%

CSC1(SC2=NCCN2)SC2(NCCN2)S1
inactive: [1] 1.75% | [2] -10.8% | [3] -41.6% | [4] -24.1% | [5] -1.55% | [6] -18.1%

CCNc1nc(C)nc2c1cnn2-c1ccccc1
inactive: [1] -16.1% | [2] -12.6% | [3] -6.75% | [4] -56.5% | [5] -4.8% | [6] -9.75%

Nc1nc2c(c(=O)[nH]1)C(c1ccccc1)C(c1ccccc1)C2 (configuration not stated)
inactive: [1] -2.85% | [2] -8.65% | [3] 3.8% | [4] -27.4% | [5] -9.5% | [6] 0.15%

O=C(Nc1cccc2ccccc12)c1ccccc1F
inactive: [1] -1.35% | [2] 16.8% | [3] 14.9% | [4] -2.15% | [5] 21.1% | [6] 11.8%

CC(=O)Nc1cc(C(C)=O)ccc1C(C)=O
inactive: [1] -5.8% | [2] -6.2% | [3] 6% | [4] 2.35% | [5] -0.5% | [6] 12.7%

C=CCN=C1NC(=O)C(CC(=O)Nc2ccc(C)cc2)S1 (configuration not stated)
inactive: [1] -22.6% | [2] -0.25% | [3] 0.25% | [4] 17.4% | [5] 7.05% | [6] 7.65%

Cc1cc(C)c(C(=O)c2ccccc2C(=O)c2ccccc2)c(C)c1
inactive: [1] 20.5% | [2] -5.55% | [3] 17.2% | [4] 20.2% | [5] 20.6% | [6] 11.5%

Cc1cc(C)n(/N=C/c2ccco2)c(=O)c1C#N
inactive: [1] -20.3% | [2] -33.1% | [3] -26.1% | [4] 11.4% | [5] -17.5% | [6] -10.7%

CONCC(=O)c1ccc(SC)cc1
inactive: [1] -18.4% | [2] 0.6% | [3] -13.8% | [4] -21.8% | [5] -9.7% | [6] 0%

CC(=O)OCC1OC(Oc2ccccc2)C(OC(C)=O)C(OC(C)=O)C1OC(C)=O (configuration not stated)
inactive: [1] -3.4% | [2] -5.3% | [3] -0.05% | [4] 12.4% | [5] -4.1% | [6] -10.7%

COc1cccc2c(Nc3ccc(S(=O)(=O)Nc4ncccn4)cc3)c3ccc([N+](=O)[O-])cc3nc12
inactive: [1] 59.8% | [2] 12.1% | [3] 29.2% | [4] 11.2% | [5] 32.2% | [6] 16.2%

COc1c2c(cc3nc4ccccc4nc13)CCC(C(C)(C)O)C2 (configuration not stated)
inactive: [1] 17.9% | [2] -10.2% | [3] -3.45% | [4] 3.9% | [5] -0.7% | [6] 6.3%

CCCCC(CC)CCC(C)=O (configuration not stated)
inactive: [1] 5.8% | [2] -0.8% | [3] 0.35% | [4] 3.3% | [5] 1.75% | [6] -0.9%

Nc1nc(N)c2nnsc2n1
inactive: [1] 13.7% | [2] -5.05% | [3] 13.3% | [4] 16.6% | [5] 14.4% | [6] 2.9%

C(=C(/C=C/C(=C/c1ccccc1)c1ccccc1)c1ccccc1)\c1ccccc1
inactive: [1] 33.5% | [2] 13.8% | [3] -11.7% | [4] -59% | [5] 0.65% | [6] -0.65%

C[n+]1ccccc1/C=C/C=C/c1ccccc1
inactive: [1] 0.45% | [2] -13.1% | [3] 1.4% | [4] -17.3% | [5] -6.1% | [6] 1.9%

Cn1nc(-c2ccccc2)c(C(=O)/C=C/c2ccc(Cl)cc2)c(N2CCCC2)c1=O
inactive: [1] -5.1% | [2] -1.5% | [3] -4.9% | [4] -5.95% | [5] 14.8% | [6] -10.1%

COc1ccc(C(=O)Cc2ccc3ccccc3n2)cc1
inactive: [1] -4.75% | [2] 16.7% | [3] -6.8% | [4] -24.9% | [5] -10.8% | [6] 4.45%

Clc1ccc2c(NCCCCN=Cc3ccccc3)ccnc2c1
inactive: [1] -9.55% | [2] -27.2% | [3] -14% | [4] -10.4% | [5] 15.3% | [6] -12.7%

N#C/C(=C\c1ccccc1Cl)C(N)=S
inactive: [1] 10.6% | [2] 11.2% | [3] 1.15% | [4] 8% | [5] -27.4% | [6] 6.05%

O=C(O)c1ccc(O)c2ccccc12
inactive: [1] -21.9% | [2] -21.2% | [3] -15.4% | [4] -24.7% | [5] -13.1% | [6] -21.9%

CC(=O)c1c(O)ccc2c1CC(CC=O)O2 (configuration not stated)
inactive: [1] 18.6% | [2] -1.05% | [3] -20.9% | [4] 0.75% | [5] 9.05% | [6] -21.4%

Cc1cc(Cc2c(F)c(F)c(C(c3cc(C)no3)c3c(F)c(F)c(F)c(F)c3F)c(F)c2F)on1 (configuration not stated)
inactive: [1] -7.55% | [2] -37.9% | [3] 5.8% | [4] -58.8% | [5] -26.1% | [6] -8.3%

O=S(=O)(Nc1ccc(C(F)(F)F)cc1)c1ccc(F)cc1
inactive: [1] -5.7% | [2] 7.35% | [3] 26% | [4] 15.9% | [5] -0.95% | [6] 28.1%

CCCCCN(CCCCC)C(=O)C(C)C
inactive: [1] -4.45% | [2] 7.8% | [3] 4.6% | [4] -30.1% | [5] -2% | [6] 5.8%

Brc1ccc(Br)s1
inactive: [1] -11.2% | [2] -0.1% | [3] -20.4% | [4] -38.3% | [5] 7.5% | [6] 0.4%

CCCCc1ccncc1
inactive: [1] 5.3% | [2] 4.55% | [3] 18.6% | [4] -25.9% | [5] 8.55% | [6] 19.6%

c1ccc(-c2cnc(C3CCCCC3)o2)cc1
inactive: [1] 28% | [2] -14.1% | [3] 14.8% | [4] 10.2% | [5] 17.1% | [6] 5.55%

O=C(C1SCCCS1)N(O)c1ccccc1OCc1ccccc1
inactive: [1] -3.85% | [2] -37.6% | [3] -22.8% | [4] -14.5% | [5] 0.95% | [6] -19.8%

Cc1ccc(C(=O)N/N=C/c2ccc3ccccc3c2)cc1
inactive: [1] -1% | [2] -13.2% | [3] -5.25% | [4] -13.8% | [5] 33.4% | [6] -5.3%

O=c1[nH]cc(Cl)cc1Cl
inactive: [1] 0.05% | [2] 3.85% | [3] -4% | [4] -8.35% | [5] 2.3% | [6] -1.45%

Cc1c(COC(=O)NC(C)C)c(COC(=O)NC(C)C)c2n1CCS2(=O)=O
inactive: [1] -26.8% | [2] -20.8% | [3] 4.75% | [4] -32.7% | [5] 0.5% | [6] -21.6%

O=S(=O)(Nc1nc2ccccc2nc1N1CCCCCC1)c1ccccc1
inactive: [1] -7.25% | [2] -8.35% | [3] 20.5% | [4] 4.7% | [5] 7.65% | [6] -23.8%

CCCCCCCCC(CO)CCCCCC (configuration not stated)
inactive: [1] 15.9% | [2] -1.05% | [3] 31.4% | [4] 1.65% | [5] -6.4% | [6] 9.15%

Clc1ccc(SCCCCSc2ccc(Cl)cc2)cc1
inactive: [1] 8.05% | [2] -6.7% | [3] 7.7% | [4] -3.45% | [5] 10.8% | [6] 10.8%
